Results published in PubChem BioAssay AID1159580 (chemical genetic matrix, 2015).
Hit rate of the full screen: of about 5,500 compounds, about 2,000 (36%) were called active. Inconclusive results (about 18%) are left out. Rule as the data show it: active = normalized growth mostly below about 0.91 (no sharp cut-off); inconclusive = no clear call, values can overlap the other calls; inactive = mostly above about 0.92. The list shows a part of the results.

Assay: chemical genetic growth profiling, strain panel (AID 1159580);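 also: tested at 20 µM; growth read once vehicle control cultures reached saturation at 30 °C; 1 = growth at the plate median or of vehicle wells; lower values mean less growth of the strain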
Settings: growth OD

Measured: normalized growth

CS(=O)(=O)c1ccc(C2=C(c3ccccc3)C(=O)OC2)cc1
inactive: S. cerevisiae deletion strains, locus YJR066W, strain TOR1, active compounds read low 0.97 | S. cerevisiae deletion strains, locus YJR075W, strain HOC1, active compounds read low 0.992 | S. cerevisiae deletion strains, locus YKL009W, strain mrt4, active compounds read low 0.949 | S. cerevisiae deletion strains, locus YKL068W, active compounds read low 0.983 | S. cerevisiae deletion strains, locus YKL085W, strain MDH1 (second series), active compounds read low 0.979 | S. cerevisiae deletion strains, locus YKL085W, strain MDH1, active compounds read low 0.979 | S. cerevisiae deletion strains, locus YKL160W, strain elf1, active compounds read low 0.988 | S. cerevisiae deletion strains, locus YKL190W, strain CNB1, active compounds read low 0.98 | S. cerevisiae deletion strains, locus YKR001C, strain vps1, active compounds read low 0.987 | S. cerevisiae deletion strains, locus YKR026C, strain gcn3, active compounds read low 0.983 | S. cerevisiae deletion strains, locus YKR091W, strain srl3, active compounds read low 0.961 | S. cerevisiae deletion strains, locus YLL001W, strain dnm1, active compounds read low 0.999 | S. cerevisiae deletion strains, locus YLL026W, active compounds read low 0.985 | S. cerevisiae deletion strains, locus YLL041C, strain sdh2, active compounds read low 0.994 | S. cerevisiae deletion strains, locus YLR027C, strain aat2, active compounds read low 0.978 | S. cerevisiae deletion strains, locus YLR039C, strain RIC1, active compounds read low 0.951 | S. cerevisiae deletion strains, locus YLR058C, strain SHM2, active compounds read low 1 | S. cerevisiae deletion strains, locus YLR102C, strain apc9, active compounds read low 0.992 | S. cerevisiae deletion strains, locus YLR113W, strain HOG1, active compounds read low 1.01 | S. cerevisiae deletion strains, locus YLR221C, strain rsa3, active compounds read low 0.974 | S. cerevisiae deletion strains, locus YLR258W, strain gsy2, active compounds read low 0.988 | S. cerevisiae deletion strains, locus YLR262C, strain YPT6 (second series), active compounds read low 0.96 | S. cerevisiae deletion strains, locus YLR262C, strain YPT6, active compounds read low 0.965 | S. cerevisiae deletion strains, locus YLR268W, strain sec22, active compounds read low 0.971 | S. cerevisiae deletion strains, locus YLR320W, strain mms22, active compounds read low 0.991 | S. cerevisiae deletion strains, locus YLR330W, strain CHS5, active compounds read low 0.986 | S. cerevisiae deletion strains, locus YLR342W, strain FKS1 (second series), active compounds read low 1.01 | S. cerevisiae deletion strains, locus YLR342W, strain FKS1, active compounds read low 0.966 | S. cerevisiae deletion strains, locus YLR357W, strain rsc2, active compounds read low 0.955 | S. cerevisiae deletion strains, locus YLR370C, strain arc18, active compounds read low 0.971 | S. cerevisiae deletion strains, locus YLR371W, strain rom2, active compounds read low 0.981 | S. cerevisiae deletion strains, locus YLR384C, strain iki3, active compounds read low 0.992 | S. cerevisiae deletion strains, locus YLR418C, strain cdc73, active compounds read low 0.987 | S. cerevisiae deletion strains, locus YML016C, strain PPZ1, active compounds read low 1 | S. cerevisiae deletion strains, locus YML032C, strain rad52, active compounds read low 0.97 | S. cerevisiae deletion strains, locus YML120C, strain ndi1, active compounds read low 0.959 | S. cerevisiae deletion strains, locus YML124C, strain tub3, active compounds read low 0.989 | S. cerevisiae deletion strains, locus YMR058W, strain fet3, active compounds read low 0.978 | S. cerevisiae deletion strains, locus YMR078C, strain ctf18, active compounds read low 0.985 | S. cerevisiae deletion strains, locus YMR125W, strain sto1, active compounds read low 0.961 | S. cerevisiae deletion strains, locus YMR129W, active compounds read low 0.988 | S. cerevisiae deletion strains, locus YMR205C, strain PFK2, active compounds read low 0.986 | S. cerevisiae deletion strains, locus YMR223W, strain ubp8, active compounds read low 0.982 | S. cerevisiae deletion strains, locus YMR231W, strain pep5, active compounds read low 0.992 | S. cerevisiae deletion strains, locus YMR263W, strain SAP30, active compounds read low 0.958 | S. cerevisiae deletion strains, locus YMR307W, strain GAS1, active compounds read low 0.998 | S. cerevisiae deletion strains, locus YNL067W, strain RPL9B, active compounds read low 0.953 | S. cerevisiae deletion strains, locus YNL071W, strain lat1, active compounds read low 0.979 | S. cerevisiae deletion strains, locus YNL128W, strain TEP1, active compounds read low 0.985 | S. cerevisiae deletion strains, locus YNL153C, strain GIM3, active compounds read low 0.994 | S. cerevisiae deletion strains, locus YNL183C, strain NPR1, active compounds read low 0.984 | S. cerevisiae deletion strains, locus YNL209W, strain ssb2, active compounds read low 0.951 | S. cerevisiae deletion strains, locus YNL233W, strain BNI4, active compounds read low 0.992 | S. cerevisiae deletion strains, locus YNL248C, strain rpa49, active compounds read low 0.965 | S. cerevisiae deletion strains, locus YNL250W, strain rad50, active compounds read low 0.995 | S. cerevisiae deletion strains, locus YNL271C, strain bni1, active compounds read low 0.971 | S. cerevisiae deletion strains, locus YNL298W, strain CLA4, active compounds read low 0.99 | S. cerevisiae deletion strains, locus YNL307C, strain MCK1, active compounds read low 0.986 | S. cerevisiae deletion strains, locus YNL322C, strain KRE1 (second series), active compounds read low 0.97 | S. cerevisiae deletion strains, locus YNL322C, strain KRE1, active compounds read low 0.994 | S. cerevisiae deletion strains, locus YNR049C, strain mso1, active compounds read low 0.964 | S. cerevisiae deletion strains, locus YNR052C, strain pop2, active compounds read low 0.975 | S. cerevisiae deletion strains, locus YOL006C, strain TOP1, active compounds read low 0.91 | S. cerevisiae deletion strains, locus YOL012C, strain htz1 1.22 | S. cerevisiae deletion strains, locus YOL147C, strain pex11, active compounds read low 0.995 | S. cerevisiae deletion strains, locus YOR001W, strain rrp6, active compounds read low 0.979 | S. cerevisiae deletion strains, locus YOR061W, strain CKA2, active compounds read low 1 | S. cerevisiae deletion strains, locus YOR069W, strain VPS5, active compounds read low 1 | S. cerevisiae deletion strains, locus YOR070C, strain gyp1, active compounds read low 0.977 | S. cerevisiae deletion strains, locus YOR080W, strain dia2, active compounds read low 0.962 | S. cerevisiae deletion strains, locus YOR083W, strain WHI5, active compounds read low 0.975 | S. cerevisiae deletion strains, locus YOR106W, strain vam3, active compounds read low 0.968 | S. cerevisiae deletion strains, locus YOR136W, strain idh2, active compounds read low 0.992 | S. cerevisiae deletion strains, locus YOR144C, strain elg1, active compounds read low 0.975 | S. cerevisiae deletion strains, locus YOR184W, strain ser1, active compounds read low 0.975 | S. cerevisiae deletion strains, locus YOR231W, strain MKK1, active compounds read low 1.03 | S. cerevisiae deletion strains, locus YOR265W, strain rbl2, active compounds read low 0.973 | S. cerevisiae deletion strains, locus YOR270C, strain vph1, active compounds read low 0.933 | S. cerevisiae deletion strains, locus YOR290C, strain snf2, active compounds read low 0.972 | S. cerevisiae deletion strains, locus YOR316C, strain cot1, active compounds read low 0.987 | S. cerevisiae deletion strains, locus YPL051W, strain arl3, active compounds read low 0.986 | S. cerevisiae deletion strains, locus YPL055C, strain LGE1, active compounds read low 0.957 | S. cerevisiae deletion strains, locus YPL078C, strain atp4, active compounds read low 0.986 | S. cerevisiae deletion strains, locus YPL106C, strain sse1, active compounds read low 0.942 | S. cerevisiae deletion strains, locus YPL240C, strain hsp82, active compounds read low 0.969 | S. cerevisiae deletion strains, locus YPL241C, strain CIN2, active compounds read low 0.994 | S. cerevisiae deletion strains, locus YPL256C, strain CLN2, active compounds read low 1.06 | S. cerevisiae deletion strains, locus YPR141C, strain kar3, active compounds read low 0.98 | S. cerevisiae deletion strains, locus YPR163C, strain tif3, active compounds read low 0.989 | S. cerevisiae deletion strains, locus YPR167C, strain met16, active compounds read low 0.978 | S. cerevisiae deletion strains, strain wtn01, active compounds read low 0.985 | S. cerevisiae strains, strain wild type, active compounds read low 0.989
